{"source": "PubChem BioAssay (Tox21)", "note": "Records with an inconclusive call do not appear. A call without a number means that no potency is given here. Activity calls are given as the source filed them. Calls come from the whole dose curve; as a rule, active = well fitted inhibition curve with a large enough effect in the repeat runs; inconclusive = weak or mixed curves, or effect the other way; inactive = no such curve, though single readings can be large or run the other way. Potency is the fitted concentration of half-maximal effect."}
{"molecular_target": "Nuclear receptor subfamily 1 group I member 3 (Homo sapiens) (UniProt Q14994)", "sequence (Q14994 whole entry, looked up)": "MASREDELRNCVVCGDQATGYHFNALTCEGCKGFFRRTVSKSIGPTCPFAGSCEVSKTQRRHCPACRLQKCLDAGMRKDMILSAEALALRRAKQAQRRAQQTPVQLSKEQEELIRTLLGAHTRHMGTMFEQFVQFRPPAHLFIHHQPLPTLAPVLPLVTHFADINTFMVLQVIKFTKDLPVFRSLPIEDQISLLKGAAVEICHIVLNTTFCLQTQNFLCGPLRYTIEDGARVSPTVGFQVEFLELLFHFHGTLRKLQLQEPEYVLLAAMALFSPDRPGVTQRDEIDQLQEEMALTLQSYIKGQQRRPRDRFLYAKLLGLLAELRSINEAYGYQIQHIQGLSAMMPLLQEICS", "experiment": "qHTS assay to identify small molecule antagonists of the constitutive androstane receptor (CAR) signaling pathway (AID 1224838);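 note: HepG2 cells stably expressing hCAR with CYP2B6 luciferase reporter stimulated by CITCO; nearly all actives have a fitted effect of over 40% in size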", "settings": "HepG2-CYP2B6-hCAR luciferase, CITCO-stimulated, 24 h; series mostly up to 92.4 µM", "source_text": "U.S. Tox21 Program National Center for Advancing Translational Sciences [NCATS] NIH Chemical Genomics Center [NCGC] U.S. Environmental Protection Agency [EPA] National Institutes of Environmental Health Sciences [NIEHS] National Toxicology Program [NTP] U.S. Food and Drug Administration [FDA] Tox21 Assay Overview: The constitutive androstane receptor (CAR) is a nuclear receptor which regulates multiple drug metabolizing enzymes (DMEs) and transporters. Activating CAR will generally increase the transcription and subsequent translation of CYP2B6 and CYP3A4. These two DMEs represent about 50% of the drug metabolizing potential in the body. When CAR is deactivated, the metabolizing potential in the body will decrease, subsequently increasing the toxicity in the body or lowering the therapeutic potential of a pro-drug. Recently, there have also been studies performed indicating CARs role in energy metabolism and cancer therapy. Therefore, inhibiting CARs activity could have a potential effect on diabetes and cancer. Identifying environmental toxins and compounds which modulate CAR, through the use of the Tox21 10K compound collection, will be an important step in determining the toxicity and potential therapeutic effects these factors will have on the human body.\nTox21 Assay Protocol Summary: A double-stable (hCAR and CYP2B6-2.2kb) transfected cell line, derived from human hepatoma (HepG2) cells, was utilized for the duration of the quantitative high-throughput screens. The HepG2-CYP2B6-hCAR cells suspended in DMEM culture medium supplemented with 10% FBS, 5 ug/mL blasticidin, 0.5 mg/mL geneticin, 100 U/mL penicillin and 100 ug/mL streptomycin were dispensed at 2500 cells/4 uL/well in 1536-well white solid bottom plates using a Multidrop Combi. After the assay plates were incubated at 37 C/5% CO2 for 4 hrs, 23 nL of compounds at 15 concentrations (from 5-48 columns) or positive control (from 1 to 4 columns) were transferred to the assay plates using a Pintool station. One uL of CITCO, was added using a Flying Reagent Dispenser to generate a final concentration of 50 nM CITCO inside each well. After a 24 hr incubation period at 37 C/5% CO2, four uL of ONE-Glo reagent was added into the assay plates using a Flying Reagent Dispenser. After a 30 min incubation period at room temperature, the luminescence intensity in the assay plates was measured using a ViewLux plate reader."}
{"smiles": "O=C1CCCN1CCO", "Potency": "inactive"}
{"smiles": "C[C@@H](O)[C@H]1C(=O)N2C(C(=O)O)=C(S[C@@H]3CN[C@H](CNS(N)(=O)=O)C3)[C@H](C)[C@H]12", "Potency": "inactive"}
{"smiles": "CC[C@H](NC(C)C)[C@H](O)c1ccc(O)c2[nH]c(=O)ccc12", "Potency": "inactive"}
{"smiles": "O=[N+]([O-])c1ccc(Cl)cc1Cl", "Potency": "inactive"}
{"smiles": "c1ccc(CN(Cc2ccccc2)Cc2ccccc2)cc1", "Potency": "inactive"}
{"smiles": "CCCCCCC/C=C/C=O", "Potency": "inactive"}
{"smiles": "CC(=O)c1cccnc1", "Potency": "inactive"}
{"smiles": "C[Si](C)(C)O[Si](C)(C)O[Si](C)(C)C", "Potency": "inactive"}
{"smiles": "COC(=O)/C=C/C(C)=C\\C=C\\C(C)=C\\C=C\\C=C(C)\\C=C\\C=C(C)\\C=C\\C(=O)O", "Potency": "inactive"}
{"smiles": "CCCOC(C)=O", "Potency": "inactive"}
{"smiles": "CCCCCCCCCC(C)C=O", "note": "(stereo not given)", "Potency": "inactive"}
{"smiles": "NC(=O)c1cc[n+](CC2=C(C(=O)[O-])N3C(=O)[C@@H](NC(=O)Cc4cccs4)[C@H]3SC2)cc1", "Potency": "inactive"}
{"smiles": "CC(=O)Nc1ccccc1O", "Potency": "inactive"}
{"smiles": "CC(C)C[C@H](NC(=O)[C@H](Cc1ccccc1)NC(=O)c1cnccn1)B(O)O", "Potency": "0.0376 µM (active)"}
{"smiles": "C=CCCC", "Potency": "inactive"}
{"smiles": "Nc1nc(Cl)nc2c1ncn2[C@H]1C[C@H](O)[C@@H](CO)O1", "Potency": "0.121 µM (active)"}
{"smiles": "CCCN(C1CCN(C(=O)C2CCNCC2)CC1)[C@@H]1CCc2ccc(OC)cc2C1", "Potency": "inactive"}
{"smiles": "O=Cc1ccc([N+](=O)[O-])cc1", "Potency": "inactive"}
{"smiles": "O=c1[nH][nH]c2ccccc12", "Potency": "55.5 µM (active)"}
{"smiles": "O=Cc1ccc(Cl)c([N+](=O)[O-])c1", "Potency": "inactive"}
{"smiles": "NC(=O)c1ccccc1C(N)=O", "Potency": "30.8 µM (active)"}
{"smiles": "COC(=O)Cc1cccc2ccccc12", "Potency": "inactive"}
{"smiles": "CCN(CCCCOC(=O)c1ccc(OC)c(OC)c1)C(C)Cc1ccc(OC)cc1", "note": "(stereo not given)", "Potency": "inactive"}
{"smiles": "O=C(O)c1cc(C(=O)O)cc([N+](=O)[O-])c1", "Potency": "inactive"}
{"smiles": "O=C(Cl)c1cc(Cl)cc(Cl)c1", "Potency": "inactive"}
{"smiles": "C(/C=C/C=C/Nc1ccccc1)=Nc1ccccc1", "Potency": "inactive"}
{"smiles": "O=C1c2ccccc2C(=O)C1c1ccc2ccccc2n1", "Potency": "inactive"}
{"smiles": "CCCCOC(=O)CC#N", "Potency": "inactive"}
{"smiles": "NCCOCCOCCN", "Potency": "inactive"}
{"smiles": "Nc1cccc2c(=O)[nH][nH]c(=O)c12", "Potency": "inactive"}
{"smiles": "Nc1ncnc2c1ncn2[C@@H]1O[C@H](CO)[C@@H](O)[C@H]1O", "Potency": "inactive"}
{"smiles": "CC(C)CC(C)(C)C", "Potency": "inactive"}
{"smiles": "CCOC(=O)CC(O)(CC(=O)OCC)C(=O)OCC", "Potency": "inactive"}
{"smiles": "CCCCCO", "Potency": "inactive"}
{"smiles": "Cc1ccc(NC(=O)c2ccc(CN3CCN(C)CC3)cc2)cc1Nc1nccc(-c2cccnc2)n1", "Potency": "inactive"}
{"smiles": "Oc1ccc(Oc2ccccc2)cc1", "Potency": "inactive"}
{"smiles": "O=C(c1ccc(Cl)cc1)c1ccc(Cl)cc1", "Potency": "inactive"}
{"smiles": "CC(C)(C(=O)O)c1ccc(C(O)CCCN2CCC(C(O)(c3ccccc3)c3ccccc3)CC2)cc1", "note": "(stereo not given)", "Potency": "inactive"}
{"smiles": "CC(O)C(C)O", "note": "(stereo not given)", "Potency": "inactive"}
{"smiles": "Cc1c(N=C=O)cccc1N=C=O", "Potency": "inactive"}
